Source: PubChem BioAssay (EPA / NIEHS)
Inconclusive results are not listed. Activity calls are given as the source filed them. How the source made its calls, unless noted: active means hit-call score of the fitted dose curve at least 0.9, where 1 is the maximum; inactive means score below 0.9.

How the values were obtained:
[1] = CCTE_Shafer_MEA_dev_per_network_spike_spike_percent: CCTE's Neural Network Formation Assay for Percent of Spikes in a Network Spike, Shafer Lab (AID 2284054)
Method in brief: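 Developing networks of rat cortical neurons are dosed at day 0 and recorded extracellularly four times up to day 12. The endpoint is the area under the curve of percent spikes in network spikes, fitted in the negative direction relative to DMSO.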

[2] = CCTE_Shafer_MEA_dev_LDH: CCTE's Lactate Dehydrogenase Assay for Cytotoxicity in the Neural Network Formation Assay, Shafer Lab (AID 2284068; active means hit-call score of the fitted dose curve at least 0.9, where 1 is the maximum;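 further: exposure for twelve days from plating with re-dosing on DIV 5 and 9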)
Method in brief: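 Primary rat cortical neurons were cultured on PEI-coated MEA plates and exposed from plating through day 12, with compound renewed at medium changes on DIV 5 and 9. LDH activity was read spectrophotometrically; loss of signal versus DMSO indicates reduced viability.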

[3] = CCTE_Shafer_MEA_acute_AB: CCTE's Alamar Blue Assay for Cytotoxicity in the Neural Acute Assay, Shafer Lab (AID 2284069; active means hit-call score of the fitted dose curve at least 0.9, where 1 is the maximum;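 further: active compounds lower the viability signal compared with DMSO wells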)
Method in brief: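 Resazurin reduction (CellTiter Blue, 1:6 in fresh medium) read at ex 544/em 590 nm marks viability loss relative to DMSO. Cells: primary rat cortical neuron networks on microelectrode arrays, treated after baseline recording at 13 or 15 days in vitro.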

[4] = UKN5_HCS_SBAD2_neurite_outgrowth: University of Konstanz (UKN) Leist Lab Neurite Outgrowth Assay in human iPSC-derived immature Dorsal Root Ganglia Neurons (UKN5) (AID 2284070); conditions: actives raise or lower the signal
Method in brief: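 Neurite outgrowth is quantified as calcein-AM-labelled neurite area in human iPSC-derived peripheral neurons treated for 24 h, starting 1 h after plating in medium with CHIR99021 (1.5 uM), SU5402 (5 uM) and DAPT (5 uM).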

[5] = CCTE_Shafer_MEA_acute_LDH: CCTE's Lactate Dehydrogenase Assay for Cytotoxicity in the Neural Acute Assay, Shafer Lab (AID 2284086; active means hit-call score of the fitted dose curve at least 0.9, where 1 is the maximum;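 further: active means LDH release rises above DMSO vehicle level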)
Method in brief: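 Cytotoxicity readout: spectrophotometric LDH activity in supernatant of rat primary cortical neurons, post-plating day 13 or 15, sampled after 40 min compound exposure; signal gain relative to DMSO baseline.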

[6] = CCTE_Shafer_MEA_dev_mutual_information_norm: CCTE's Neural Network Formation Assay for Mutual Information Normalization, Shafer Lab (AID 2284091)
Method in brief: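 Exposure of primary rat cortical neurons began at plating and ran to DIV 12, with full media and treatment renewal after DIV 5 and 9 recordings. Mutual information AUC (DIV 5–12) was analysed for loss versus DMSO.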

[7] = CCTE_Shafer_MEA_dev_correlation_coefficient_mean: CCTE's Neural Network Formation Assay for Mean Correlation Coefficient, Shafer Lab (AID 2284093)
Method in brief: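 Primary rat cortical neurons on PEI-coated 48-well MEA plates (16 electrodes/well) were exposed from plating day 0 through DIV12, with compound renewed at DIV5 and 9. Pairwise spike correlations were averaged per well; trapezoidal AUC across DIV5, 7, 9, 12.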

[8] = UKN2_HCS_IMR90_neural_migration: University of Konstanz (UKN) Leist Lab Neural Crest Cell Migration Assay in human induced IMR90 Pluripotent Stem Cells (UKN2) (AID 2284204); conditions: actives raise or lower the signal
Method in brief: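 Using a 96-well stopper format with PLO/laminin/fibronectin coating, neural crest cells from iPSC migrate in cytokine-supplemented N2-S medium; after 24 h, chemicals are applied for a further 24 h, then cells are imaged after dye staining.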

[9] = IUF_NPC1b_proliferation_BrdU_72hr: Leibniz Research Institute for Environmental Medicine (IUF) 72-hour Neural Progenitor Cell Bromodeoxyuridine (BrdU) Proliferation Assay (NPC1b) (AID 2284207)
Method in brief: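 Neural progenitor spheres of human fetal origin are treated for three days; BrdU added for the last 16 h is quantified by luminescence ELISA, with DMSO as baseline and EGF/FGF omission as positive control.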

[10] = IUF_NPC1a_proliferation_area_72hr: Leibniz Research Institute for Environmental Medicine (IUF) 72-hour Neural Progenitor Cell Proliferation Area Assay (NPC1a) (AID 2284208)
Method in brief: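 Single 0.25–0.35 mm human fetal neural progenitor spheres in proliferation medium with EGF and FGF, exposed 72 h from plating without renewal at 37C, pH 7.2-7.6. Sphere area growth measured by automated phase-contrast imaging, relative to DMSO.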

[11] = UKN4_HCS_LUHMES_cell_viability: Viability Assessment in the University of Konstanz (UKN) Leist Lab Neurite Outgrowth Assay in human LUHMES cells (UKN4) (AID 2284232)
Method in brief: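 Measured in replated, 2-day-differentiated LUHMES cells treated 24 h; stained 30 min with H-33342 and calcein-AM before high-content imaging.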

[12] = UKN2_HCS_IMR90_cell_viability: Viability Assessment in the University of Konstanz (UKN) Leist Lab Neural Crest Cell Migration Assay in human induced IMR90 Pluripotent Stem Cells (UKN2) (AID 2284233);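 further: viability of neural crest cells differentiated from IMR90 iPSC measured by calcein-AM fluorescence imaging; cells exposed to compound for 24 h after a 24 h migration phase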
Method in brief: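 cMINC format, iPSC-derived neural crest (IMR90); 24 h migration (EGF/FGF, N2-S), then 24 h toxicant. Calcein-AM/H-33342 stain 30 min; fluorescence intensity by HCS; DMSO-normalised, bidirectional fitting.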

[13] = IUF_NPC2c_oligodendrocyte_migration_120hr: Leibniz Research Institute for Environmental Medicine (IUF) 120-hour Neural Progenitor Cell Migration Assay for Oligodendrocyte Migration (NPC2c) (AID 2284297);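 further: O4-positive oligodendrocyte migration distance divided by radial glia migration distance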
Method in brief: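 Human fetal neural progenitor spheres (0.3 mm) are plated on poly-D-lysine/laminin in N2 differentiation medium and exposed for 120 h, with half-medium renewal at day 3. Oligodendrocyte (O4+) migration distance comes from ICC imaging, normalised to radial glia migration.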

[14] = IUF_NPC2a_radial_glia_migration_120hr: Leibniz Research Institute for Environmental Medicine (IUF) 120-hour Neural Progenitor Cell Migration Assay for Radial Glia Migration (NPC2a) (AID 2284298)
Method in brief: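 Human fetal-cortex neural progenitor spheres (0.3 mm) plated on poly-D-lysine/laminin in N2 differentiation medium, exposed 120 h at 37C with half-medium renewal at day 3. Radial glia migration distance (um) measured from Hoechst-stained nuclei images; DMSO baseline.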

[15] = IUF_NPC2a_radial_glia_migration_72hr: Leibniz Research Institute for Environmental Medicine (IUF) 72-hour Neural Progenitor Cell Migration Assay for Radial Glia Migration (NPC2a) (AID 2284299)
Method in brief: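 Spheres of human primary neural progenitors migrate on poly-D-lysine/laminin under compound exposure at 37C, 5% CO2. The 72 h radial glia migration distance comes from brightfield images, measured manually.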

[16] = IUF_NPC2b_neuronal_migration_120hr: Leibniz Research Institute for Environmental Medicine (IUF) 120-hour Neural Progenitor Cell Migration Assay for Neuron Migration (NPC2b) (AID 2284300)
Method in brief: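 0.3 mm hNPC spheres on poly-D-lysine/laminin in N2 differentiation medium exposed 120 h, half-medium refresh day 3; 7 concentrations, DMSO max 0.1%. Neuron (TUBB3) distance from sphere core by ICC imaging, normalised to radial glia migration.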

[17] = IUF_NPC3_neuronal_differentiation_120hr: Leibniz Research Institute for Environmental Medicine (IUF) 120-hour Neuronal Differentiation Assay (NPC3) (AID 2284301)
Method in brief: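 Neuronal differentiation of primary human neural progenitors measured by high-content imaging: percent TUBB3+ of Hoechst+ nuclei within migrated area at 120 h, seven-point serial dilution plus solvent control, gain or loss relative to DMSO.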

[18] = IUF_NPC4_neurite_length_120hr: Leibniz Research Institute for Environmental Medicine (IUF) 120-hour Neuronal Morphology Assay for Neurite Length (NPC4) (AID 2284302)
Method in brief: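 Neurons from differentiating human fetal neural progenitor spheres are scored for average neurite length after five days of compound exposure. Fitting uses DMSO as negative control.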

[19] = IUF_NPC4_neurite_area_120hr: Leibniz Research Institute for Environmental Medicine (IUF) 120-hour Neuronal Morphology Assay for Neurite Area (NPC4) (AID 2284305; active means hit-call score of the fitted dose curve at least 0.9, where 1 is the maximum)
Method in brief: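 Endpoint at 120 h: automated imaging of TUBB3/Hoechst-stained differentiating human neural progenitor spheres, neurite area per neuron from skeletonization. DMSO solvent control, not above 0.1%, set the baseline; medium was half-replaced on day 3.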

[20] = IUF_NPC2-5_cytotoxicity_72hr: Cytotoxicity Assessment at 72 hours in the Leibniz Research Institute for Environmental Medicine (IUF) Neural Progenitor Cell Migration and Differentiation Assay for Cytotoxicity (NPC2-5) (AID 2284306; active means hit-call score of the fitted dose curve at least 0.9, where 1 is the maximum;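 further: LDH release into supernatant measured by resorufin fluorescence marking membrane damage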)
Method in brief: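 Primary human neural progenitor spheres migrate and differentiate on laminin. Compound is present from the start of differentiation, with DMSO kept at or below 0.1%. At 72 h, supernatant LDH is quantified fluorometrically, with values fitted in the positive direction.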

[21] = IUF_NPC2-5_cytotoxicity_120hr: Cytotoxicity Assessment at 120 hours in the Leibniz Research Institute for Environmental Medicine (IUF) Neural Progenitor Cell Migration and Differentiation Assay (NPC2-5) (AID 2284307; active means hit-call score of the fitted dose curve at least 0.9, where 1 is the maximum)
Method in brief: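 Human fetal (GW 16-19) neural progenitor spheres (0.3 mm) plated on poly-D-lysine/laminin in N2 differentiation medium, exposed 120 h with half-medium renewal at day 3; 7 concentrations plus solvent control, DMSO ≤0.1%. LDH release in supernatant read by resorufin fluorescence.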

[22] = IUF_NPC2-5_cell_number_120hr: Cell Number Assessment at 120 hours in the Leibniz Research Institute for Environmental Medicine (IUF) Neural Progenitor Cell Migration and Differentiation Assay (NPC2-5) (AID 2284308);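 further: count of Hoechst-stained nuclei in migration zone around plated human neural progenitor spheres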
Method in brief: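 Human fetal neural progenitor spheres (0.3 mm) plated on poly-D-lysine/laminin in N2 differentiation medium, exposed five days across 7 concentrations with half-medium refresh at day 3. Hoechst-positive nuclei counted in migration area at 120 h, relative to DMSO.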

[23] = IUF_NPC2-5_viability_120hr: Viability Assessment at 120 hours in the Leibniz Research Institute for Environmental Medicine (IUF) Neural Progenitor Cell Migration and Differentiation Assay (NPC2-5) (AID 2284312)
Method in brief: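 Human fetal (GW 16-19) neural progenitor spheres of 0.3 mm were plated on poly-D-lysine/laminin in N2 differentiation medium and exposed from day 0 for 120 h, with half-medium refresh at day 3. Viability was read as alamar blue resazurin-to-resorufin fluorescence against DMSO.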

[24] = IUF_NPC1_cytotoxicity_72hr: Cytotoxicity Assessment at 72 hours in the Leibniz Research Institute for Environmental Medicine (IUF) Neural Progenitor Cell Proliferation Assay (NPC1) (AID 2284332; active means hit-call score of the fitted dose curve at least 0.9, where 1 is the maximum;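 further: rising LDH signal means more cytotoxicity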)
Method in brief: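 Readout is fluorescence from LDH-dependent resazurin conversion, sampled from culture medium after compound contact lasting 72 h. Each well holds one 0.25-0.35 mm human progenitor sphere kept at 37C, 5% CO2 with EGF and FGF.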

Measured: outcome

CP(=O)(O)CCC(N)C(=O)O (centres undefined)
inactive: all assays above
